Laboratory results published in the supplement of paper PMC6555819.

Legend:
Experiment in all cases: PBM binding z-score (relative to random genomic background probes); higher = stronger binding; sequences stand for … in GC…GCGATTGACAGCGTAGAATGAAGG
[1] = tested on: PPARg:RXRa DBDmut IVT, anti-RXR (DBD mutation: RXRa K156A/R161A, NR concentration 270 nM, RXRa partner concentration 90 nM)
How it was run: (§1)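 Custom Agilent 4×180K protein-binding microarrays carried double-stranded probes. Their 34-nt variable regions held direct-repeat seeds, single-nucleotide variants, half-site ablations and random human genomic background sequences. Arrays were incubated 1 h with ligand-free nuclear receptor dimers in PBS pH 7.4, 2% milk, 0.02% Triton X-100, 1 mM DTT, 0.2 mg/mL BSA and 0.4 mg/ml salmon testes DNA. Antibodies against each partner (one per run) detected binding, and scanned fluorescence was regression-normalized. Binding z-scores use random background probes as reference.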

[2] = tested on: PPARg:RXRa IVT, anti-PPARg (NR concentration 270 nM, RXRa partner concentration 90 nM)
How it was run: as §1

[3] = tested on: PPARg DBDmut:RXRa IVT, anti-PPARg (DBD mutation: PPARg1 K132A/R137A, NR concentration 270 nM, RXRa partner concentration 90 nM)
How it was run: as §1

[4] = tested on: PPARg DBDmut IVT, anti-PPARg (DBD mutation: PPARg1 K132A/R137A, NR concentration 270 nM)
How it was run: as §1

[5] = tested on: PPARg homodimer (NR concentration 180 nM)
How it was run: as §1

[6] = tested on: PXR:RXRa (NR concentration 270 nM, RXRa partner concentration 90 nM)
How it was run: as §1

[7] = tested on: PXR homodimer (NR concentration 270 nM)
How it was run: as §1

[8] = tested on: RARa:RXR (NR concentration 270 nM, RXRa partner concentration 90 nM)
How it was run: as §1

[9] = tested on: RARa homodimer (NR concentration 270 nM)
How it was run: as §1

[10] = tested on: RARb:RXRa (NR concentration 270 nM, RXRa partner concentration 90 nM)
How it was run: as §1

Sequence | PBM binding z-score [1] | PBM binding z-score [2] | PBM binding z-score [3] | PBM binding z-score [4] | PBM binding z-score [5] | PBM binding z-score [6] | PBM binding z-score [7] | PBM binding z-score [8] | PBM binding z-score [9] | PBM binding z-score [10]
TCATATAGTTAAAGGTGAAAGTCGAACGATATGA | 1.5 | 1.85 | 0.7 | 1.07 | 1.1 | 0.912 | -0.26 | 1.47 | 0.716 | 2.05
TCGTGTAGATCAATAGAGGTTAAGAAAGTGCGCT | 1.64 | 0.537 | -0.0229 | -0.0334 | 0.586 | 2.99 | 0.386 | 1.79 | 0.575 | 0.822
CGTCAAAGTTCAACTAAGGTACCGTAAAGCACGC | 0.831 | 1.71 | 0.452 | 0.671 | 2.68 | 4.87 | 3.81 | 3.96 | 1.72 | 5.21
ATACCAAGGTGATCGTGACGTCGTTGATACTAAC | 0.791 | 1.2 | 0.681 | 0.866 | 0.477 | 0.0619 | 0.0409 | 0.447 | 0.899 | 0.752
TGTCAAAGTTCAAAGGTAACGTAGGTATCCACAC | 0.105 | 4.5 | 1.01 | 1.42 | 2.88 | 5.78 | 3.36 | 6.75 | 1.57 | 5.06
CGAACTAGGTCAGAACCGGACAGTGAAGGATGAT | 7.36 | 7.01 | 0.829 | -0.265 | 0.564 | 0.339 | -0.0754 | 0.679 | -0.208 | 2.85
ATCGAAAGGTCGACGGGGTGAGTATACACCGTTT | 0.683 | 2.19 | 1.15 | 0.814 | 2.18 | 3.64 | 1.33 | 4.46 | 0.456 | 3.98
ATCTCTAGGTAACAGTTCAGTGAATCCCGAGGAT | 3.65 | 3.42 | 1.56 | 1 | 0.452 | 0.487 | 0.757 | 0.576 | 0.915 | 1.01
GCTGCTAGGTCAACTGATGGTCGGCTAAAGCTCG | 4.58 | 4.01 | 0.404 | -0.469 | 0.839 | 1.4 | -0.734 | 2.31 | -0.561 | 4.45
ACTTACGGGTCAACGAGGTTAGAGCACGCGTATA | 3.74 | 4.28 | 0.679 | 0.825 | 2.64 | 4.7 | 1.33 | 4.99 | 0.957 | 4.2
AGAATGAGGTTATTAAGATCACGGAATTGCGGTC | 3.48 | 3.23 | 1.05 | 1.25 | 1.1 | 1.55 | 1.01 | 1.86 | 0.114 | 1.43
TCATATAGGTAAATGCTAGGTGATAGTCCGATCT | 4.05 | 2.45 | 0.855 | 0.985 | 0.409 | 0.395 | 0.368 | 0.797 | 1.3 | 0.301
TCTTGTAGAACAAGCAGGTTAAGAAAGCCTGAGT | 1.62 | 0.593 | 0.632 | -0.0834 | -0.0982 | 0.365 | 0.0921 | 0.607 | -0.498 | 0.0626
GATACAGGGTCAAGGCCATAGTACGCGTATTGAT | 2.5 | 4.05 | 0.702 | -0.195 | 1.64 | 3.94 | 0.404 | 4.65 | 0.823 | 4.41
TCTAGGTGGTCACGGAGGTCACACACGACGGGTA | 1.88 | 4.12 | 0.705 | 0.508 | 2.75 | 4.44 | 0.948 | 4.51 | 1.02 | 3.84
TTACCTAGGTGAAAGGTCGTTGATGCACGCCTTG | 5.23 | 6.14 | 1.6 | 0.889 | 1.73 | 3.69 | 0.261 | 4.82 | -0.203 | 2.38
CGTCCAAGGTCATCAGGTCAGTGAAAGCGACGTG | 3.92 | 4.54 | 1.13 | -0.42 | 3.58 | 4.88 | 1.66 | 5.46 | 1.46 | 5.43
AAAGACAGGTGATGAAGGTAACTCAGGCTATCAT | 0.0134 | 0.744 | 0.665 | -0.142 | 0.408 | 0.0948 | 0.956 | 0.223 | 1 | 0.438
CCTACTGGGCCACGAAAGGTCATCGATTCAGTGA | 5.98 | 5.97 | -0.47 | 0.605 | 4.31 | 5.62 | 0.616 | 6.08 | 0.927 | 4.17
ATACCAAGGTGATCGTGAGGTCATTGATACTAAC | 0.662 | 2.58 | 0.666 | 0.349 | 2.35 | 5.39 | 4.33 | 4.55 | 0.789 | 3.25
CCTTACGGGTCAAGGTTATAACACGGGTGGTACG | 2.12 | 3.6 | 0.305 | -0.192 | 2.04 | 3.52 | 0.548 | 4.5 | 0.85 | 4.24
GCTTGGAGATCAAGGTTAAGAAAGACTAAGCTAA | -0.178 | 0.209 | -0.0376 | -0.611 | 0.0193 | 0.278 | -0.313 | 1.12 | -0.305 | 0.871
TCTAGGAGGACACGAAAGGTCAGAGCTCGACATC | 2.31 | 2.52 | 0.115 | -0.502 | 2.04 | 4.08 | 0.408 | 4.32 | 1.42 | 4.35
TAGCCTAGGTCATTGGTCCAGTATAGTACGCATC | 2.05 | 2.93 | 0.413 | 0.614 | 1.51 | 1.76 | 0.043 | 2.39 | 0.179 | 3.58
